How the values were obtained:
Test in all cases: DAPPL (digital affinity profiling via proximity ligation, sequencing); 10 mM Tris-HCl pH 7.5, 50 mM NaCl, 1 mM DTT, 4% glycerol, room temperature, 30 min; GST-TFs on glutathione beads, 16-mer random dsDNA library, 0.1% formaldehyde crosslink after washing; high values mean tight binding
Details in all cases: protein: recombinant; tags: N-terminal GST; dsDNA, one strand shown
ELK1 = biological target: T1, ELK1 (Homo sapiens, UniProt P19419 1-428)
T1 sequence: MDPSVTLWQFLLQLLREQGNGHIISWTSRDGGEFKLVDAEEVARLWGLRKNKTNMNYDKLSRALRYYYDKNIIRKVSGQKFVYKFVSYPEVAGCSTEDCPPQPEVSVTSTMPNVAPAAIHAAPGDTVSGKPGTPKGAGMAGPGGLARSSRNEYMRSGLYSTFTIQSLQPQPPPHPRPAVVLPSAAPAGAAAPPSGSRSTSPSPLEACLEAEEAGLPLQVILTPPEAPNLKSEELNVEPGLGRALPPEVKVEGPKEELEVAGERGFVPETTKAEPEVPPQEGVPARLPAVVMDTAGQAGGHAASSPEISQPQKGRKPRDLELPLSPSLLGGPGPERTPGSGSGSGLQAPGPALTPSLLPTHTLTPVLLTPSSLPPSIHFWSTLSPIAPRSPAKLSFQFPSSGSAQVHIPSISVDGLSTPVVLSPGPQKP
Summary of the method: (§1)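 A tag-only sample was pooled with DNA-barcoded human transcription factors that had been expressed in yeast as GST fusions and captured on glutathione beads. The pools were incubated for 30 min at room temperature with 200 nmole of a random double-stranded 16-mer DNA library in Tris/NaCl/DTT/glycerol buffer, then washed, crosslinked with 0.1% formaldehyde, proximity-ligated (BsaI/T4 ligase, 1 h, 37 °C), PCR-amplified and sequenced on an Illumina NextSeq500. Binding signal is each hexamer's read frequency for a factor divided by its frequency for the tag-only sample.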

GABPA = biological target: T2, GABPA (Homo sapiens, UniProt Q06546 1-454)
T2 sequence: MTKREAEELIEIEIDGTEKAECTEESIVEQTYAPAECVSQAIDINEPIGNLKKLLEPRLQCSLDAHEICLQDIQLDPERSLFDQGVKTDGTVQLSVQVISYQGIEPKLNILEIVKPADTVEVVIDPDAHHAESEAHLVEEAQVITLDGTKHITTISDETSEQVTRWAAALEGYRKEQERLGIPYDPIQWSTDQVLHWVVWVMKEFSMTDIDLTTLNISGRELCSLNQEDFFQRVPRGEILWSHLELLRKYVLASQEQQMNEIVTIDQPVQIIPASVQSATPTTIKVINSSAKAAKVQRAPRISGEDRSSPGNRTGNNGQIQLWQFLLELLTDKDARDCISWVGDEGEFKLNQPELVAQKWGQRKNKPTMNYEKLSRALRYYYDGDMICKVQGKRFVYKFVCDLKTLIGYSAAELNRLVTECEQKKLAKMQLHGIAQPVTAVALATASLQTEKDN
Summary of the method: as §1

ERG = biological target: T3, ERG (Homo sapiens, UniProt P11308 1-479)
T3 sequence: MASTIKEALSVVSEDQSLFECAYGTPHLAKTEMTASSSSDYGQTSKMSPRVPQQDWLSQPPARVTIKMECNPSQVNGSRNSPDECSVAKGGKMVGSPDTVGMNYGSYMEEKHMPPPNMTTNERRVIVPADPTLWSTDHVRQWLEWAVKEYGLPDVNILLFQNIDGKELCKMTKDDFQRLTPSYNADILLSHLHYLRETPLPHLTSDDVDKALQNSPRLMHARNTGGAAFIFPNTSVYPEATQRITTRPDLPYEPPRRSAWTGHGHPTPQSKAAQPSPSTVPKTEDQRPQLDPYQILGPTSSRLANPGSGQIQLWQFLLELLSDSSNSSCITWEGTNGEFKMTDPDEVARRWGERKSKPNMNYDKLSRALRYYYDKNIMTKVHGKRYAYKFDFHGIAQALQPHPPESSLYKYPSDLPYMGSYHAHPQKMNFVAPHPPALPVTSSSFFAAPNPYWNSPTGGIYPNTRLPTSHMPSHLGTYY
Summary of the method: as §1

ELF1 = ELF1 (Homo sapiens, UniProt P32519 1-619)
Summary of the method: as §1

SPIB = SPIB (Homo sapiens, UniProt Q01892 1-262)
Summary of the method: as §1

FEV = biological target: T4, FEV (Homo sapiens, UniProt Q99581 1-238)
T4 sequence: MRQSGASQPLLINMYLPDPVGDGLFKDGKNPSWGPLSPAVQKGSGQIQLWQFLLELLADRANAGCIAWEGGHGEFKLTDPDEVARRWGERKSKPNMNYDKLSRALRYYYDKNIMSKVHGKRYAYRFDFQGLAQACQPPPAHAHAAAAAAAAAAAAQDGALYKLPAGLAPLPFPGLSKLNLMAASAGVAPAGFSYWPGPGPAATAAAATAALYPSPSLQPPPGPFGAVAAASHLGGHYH
Summary of the method: as §1

ETV5 = ETV5 (Homo sapiens, UniProt P41161 1-510)
Summary of the method: as §1

ELF4 = ELF4 (Homo sapiens, UniProt Q99607 1-663)
Summary of the method: as §1

ELK4 = biological target: T5, ELK4 (Homo sapiens, UniProt P28324-2 1-405)
T5 sequence: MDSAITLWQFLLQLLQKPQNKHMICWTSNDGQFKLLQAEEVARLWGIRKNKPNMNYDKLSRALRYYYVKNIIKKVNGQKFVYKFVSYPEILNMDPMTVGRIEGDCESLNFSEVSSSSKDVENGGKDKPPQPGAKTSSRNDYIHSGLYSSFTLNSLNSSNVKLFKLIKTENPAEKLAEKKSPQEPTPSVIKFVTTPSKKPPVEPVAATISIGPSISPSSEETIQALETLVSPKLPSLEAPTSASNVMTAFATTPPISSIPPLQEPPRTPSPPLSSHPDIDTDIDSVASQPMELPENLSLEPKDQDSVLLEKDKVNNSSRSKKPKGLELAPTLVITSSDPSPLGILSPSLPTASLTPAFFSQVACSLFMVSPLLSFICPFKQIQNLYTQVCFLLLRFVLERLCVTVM
Summary of the method: as §1

ETV2 = biological target: T6, ETV2 (Homo sapiens, UniProt O00321 1-342)
T6 sequence: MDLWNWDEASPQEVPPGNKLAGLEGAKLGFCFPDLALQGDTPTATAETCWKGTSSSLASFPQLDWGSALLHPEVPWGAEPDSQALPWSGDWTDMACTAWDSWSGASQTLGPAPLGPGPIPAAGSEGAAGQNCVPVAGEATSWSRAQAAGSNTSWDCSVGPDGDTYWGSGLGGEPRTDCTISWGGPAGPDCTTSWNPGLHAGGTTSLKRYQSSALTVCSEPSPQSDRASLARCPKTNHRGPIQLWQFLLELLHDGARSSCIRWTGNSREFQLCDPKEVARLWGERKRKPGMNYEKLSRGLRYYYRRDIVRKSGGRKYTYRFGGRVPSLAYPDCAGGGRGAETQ
Summary of the method: as §1

ELF3 = biological target: T7, ELF3 (Homo sapiens, UniProt P78545 1-371)
T7 sequence: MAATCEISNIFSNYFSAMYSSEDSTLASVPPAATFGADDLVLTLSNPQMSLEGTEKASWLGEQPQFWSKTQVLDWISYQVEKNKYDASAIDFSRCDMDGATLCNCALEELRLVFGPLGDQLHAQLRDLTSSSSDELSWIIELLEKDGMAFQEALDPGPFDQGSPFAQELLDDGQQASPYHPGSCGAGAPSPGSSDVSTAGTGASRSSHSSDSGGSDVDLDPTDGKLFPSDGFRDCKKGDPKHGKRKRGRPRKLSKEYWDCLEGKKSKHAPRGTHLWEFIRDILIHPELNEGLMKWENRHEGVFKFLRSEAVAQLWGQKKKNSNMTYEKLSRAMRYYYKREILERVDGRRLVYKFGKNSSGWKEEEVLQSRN
Summary of the method: as §1

ETV1 = ETV1 (Homo sapiens, UniProt P50549 1-477)
Summary of the method: as §1

ETV3L = biological target: T8, ETV3L (Homo sapiens, UniProt Q6ZN32 1-361)
T8 sequence: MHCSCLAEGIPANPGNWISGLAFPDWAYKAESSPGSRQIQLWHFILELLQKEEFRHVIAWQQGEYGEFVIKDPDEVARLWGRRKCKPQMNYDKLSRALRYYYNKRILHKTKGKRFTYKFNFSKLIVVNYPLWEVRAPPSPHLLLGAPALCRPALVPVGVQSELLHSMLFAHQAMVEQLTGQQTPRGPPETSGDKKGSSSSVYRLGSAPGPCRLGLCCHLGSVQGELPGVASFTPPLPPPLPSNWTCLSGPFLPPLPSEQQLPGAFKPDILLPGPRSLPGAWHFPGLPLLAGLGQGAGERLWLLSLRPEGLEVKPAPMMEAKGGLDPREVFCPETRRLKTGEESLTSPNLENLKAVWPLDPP
Summary of the method: as §1

ETS2 = biological target: T9, ETS2 (Homo sapiens, UniProt P15036 1-469)
T9 sequence: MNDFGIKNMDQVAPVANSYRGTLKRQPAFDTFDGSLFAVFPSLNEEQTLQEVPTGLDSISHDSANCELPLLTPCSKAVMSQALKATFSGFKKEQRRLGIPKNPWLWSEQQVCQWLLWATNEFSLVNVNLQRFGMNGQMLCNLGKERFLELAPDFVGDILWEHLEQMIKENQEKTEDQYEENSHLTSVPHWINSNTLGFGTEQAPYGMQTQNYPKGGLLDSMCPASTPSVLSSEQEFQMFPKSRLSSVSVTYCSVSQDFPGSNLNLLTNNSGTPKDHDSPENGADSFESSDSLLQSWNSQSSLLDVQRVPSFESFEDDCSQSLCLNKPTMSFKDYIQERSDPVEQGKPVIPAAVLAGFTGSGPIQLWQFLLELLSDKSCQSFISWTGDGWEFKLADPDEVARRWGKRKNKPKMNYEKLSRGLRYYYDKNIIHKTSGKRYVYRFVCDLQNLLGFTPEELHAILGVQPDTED
Summary of the method: as §1

SPDEF = biological target: T10, SPDEF (Homo sapiens, UniProt O95238 1-335)
T10 sequence: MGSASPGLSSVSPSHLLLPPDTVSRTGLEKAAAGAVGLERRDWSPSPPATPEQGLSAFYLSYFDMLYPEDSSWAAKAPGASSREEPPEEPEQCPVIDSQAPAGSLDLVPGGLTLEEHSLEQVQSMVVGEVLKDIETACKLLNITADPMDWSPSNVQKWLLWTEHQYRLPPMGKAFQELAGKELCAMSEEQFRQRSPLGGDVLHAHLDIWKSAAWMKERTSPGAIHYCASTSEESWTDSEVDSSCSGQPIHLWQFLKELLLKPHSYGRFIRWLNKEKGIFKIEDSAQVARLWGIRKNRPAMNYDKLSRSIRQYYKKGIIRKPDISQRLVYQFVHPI
Summary of the method: as §1

ETV7 = biological target: T11, ETV7 (Homo sapiens, UniProt Q9Y603 1-341)
T11 sequence: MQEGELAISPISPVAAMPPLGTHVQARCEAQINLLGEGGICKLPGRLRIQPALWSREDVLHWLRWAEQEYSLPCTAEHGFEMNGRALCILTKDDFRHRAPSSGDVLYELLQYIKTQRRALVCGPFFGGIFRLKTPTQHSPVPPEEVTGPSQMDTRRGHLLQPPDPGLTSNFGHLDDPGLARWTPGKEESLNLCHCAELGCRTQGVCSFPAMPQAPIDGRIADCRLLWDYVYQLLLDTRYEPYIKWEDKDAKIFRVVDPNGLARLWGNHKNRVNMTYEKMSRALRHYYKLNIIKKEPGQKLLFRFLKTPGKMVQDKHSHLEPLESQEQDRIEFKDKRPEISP
Summary of the method: as §1

ETV3 = biological target: T12, ETV3 (Homo sapiens, UniProt P41162-2 1-143)
T12 sequence: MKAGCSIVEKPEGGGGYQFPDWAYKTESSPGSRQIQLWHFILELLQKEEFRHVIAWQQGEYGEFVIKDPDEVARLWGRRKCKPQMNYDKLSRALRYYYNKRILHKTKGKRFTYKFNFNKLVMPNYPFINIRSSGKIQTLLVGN
Summary of the method: as §1

ETV6 = ETV6 (Homo sapiens, UniProt P41212 1-452)
Summary of the method: as §1

Chain of ETV5 (P41161 whole entry): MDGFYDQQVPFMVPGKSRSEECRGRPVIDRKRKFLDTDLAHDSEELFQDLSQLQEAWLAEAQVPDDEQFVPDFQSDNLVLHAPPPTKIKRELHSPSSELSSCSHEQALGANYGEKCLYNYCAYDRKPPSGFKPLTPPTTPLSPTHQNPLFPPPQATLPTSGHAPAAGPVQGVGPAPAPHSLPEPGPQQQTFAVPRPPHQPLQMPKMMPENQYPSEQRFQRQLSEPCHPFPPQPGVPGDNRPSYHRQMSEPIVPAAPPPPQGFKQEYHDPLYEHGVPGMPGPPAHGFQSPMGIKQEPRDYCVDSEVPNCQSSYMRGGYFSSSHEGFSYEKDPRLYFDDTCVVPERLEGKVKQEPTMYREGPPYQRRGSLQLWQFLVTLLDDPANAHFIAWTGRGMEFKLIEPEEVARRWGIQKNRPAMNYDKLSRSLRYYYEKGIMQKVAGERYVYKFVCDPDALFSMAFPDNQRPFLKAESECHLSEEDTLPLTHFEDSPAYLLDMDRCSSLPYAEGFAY
Chain of ETV1 (P50549 whole entry): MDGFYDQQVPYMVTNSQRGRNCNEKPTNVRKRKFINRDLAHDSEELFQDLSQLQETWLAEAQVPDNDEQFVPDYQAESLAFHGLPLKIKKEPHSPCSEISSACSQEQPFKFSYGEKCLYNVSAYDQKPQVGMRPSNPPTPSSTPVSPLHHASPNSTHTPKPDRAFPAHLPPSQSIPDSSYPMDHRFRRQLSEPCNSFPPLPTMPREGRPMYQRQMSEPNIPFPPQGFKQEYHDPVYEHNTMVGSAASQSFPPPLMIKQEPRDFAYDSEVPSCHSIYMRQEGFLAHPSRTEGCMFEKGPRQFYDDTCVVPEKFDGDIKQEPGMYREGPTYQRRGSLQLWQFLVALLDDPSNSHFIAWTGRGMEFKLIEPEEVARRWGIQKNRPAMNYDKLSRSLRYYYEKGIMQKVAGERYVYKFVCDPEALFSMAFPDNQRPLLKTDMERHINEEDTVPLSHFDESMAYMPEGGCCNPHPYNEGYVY
Chain of ELF4 (Q99607 whole entry): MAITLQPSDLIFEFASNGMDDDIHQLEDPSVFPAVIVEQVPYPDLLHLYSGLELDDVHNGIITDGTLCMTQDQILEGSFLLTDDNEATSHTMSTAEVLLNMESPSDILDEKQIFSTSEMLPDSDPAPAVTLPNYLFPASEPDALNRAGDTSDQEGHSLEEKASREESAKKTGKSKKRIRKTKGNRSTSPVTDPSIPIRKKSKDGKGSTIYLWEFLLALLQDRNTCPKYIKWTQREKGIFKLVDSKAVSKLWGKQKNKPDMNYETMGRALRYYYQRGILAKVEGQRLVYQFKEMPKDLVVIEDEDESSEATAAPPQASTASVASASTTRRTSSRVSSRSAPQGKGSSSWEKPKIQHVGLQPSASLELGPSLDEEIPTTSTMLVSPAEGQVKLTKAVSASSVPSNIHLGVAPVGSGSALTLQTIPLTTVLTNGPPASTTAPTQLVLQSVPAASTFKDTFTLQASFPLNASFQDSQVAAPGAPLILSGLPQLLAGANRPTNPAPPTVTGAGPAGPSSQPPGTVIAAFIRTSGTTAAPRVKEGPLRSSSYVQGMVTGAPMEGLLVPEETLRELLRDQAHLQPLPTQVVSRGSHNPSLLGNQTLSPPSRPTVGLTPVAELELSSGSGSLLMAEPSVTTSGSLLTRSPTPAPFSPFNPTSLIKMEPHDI
Chain of SPIB (Q01892 whole entry): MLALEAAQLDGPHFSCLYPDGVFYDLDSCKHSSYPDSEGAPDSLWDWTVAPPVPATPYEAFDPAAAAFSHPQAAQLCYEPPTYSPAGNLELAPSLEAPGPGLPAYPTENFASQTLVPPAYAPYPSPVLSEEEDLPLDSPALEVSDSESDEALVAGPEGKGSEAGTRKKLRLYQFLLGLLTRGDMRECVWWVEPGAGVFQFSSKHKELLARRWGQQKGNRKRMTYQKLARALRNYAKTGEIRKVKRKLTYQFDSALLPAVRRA
Chain of ELF1 (P32519 whole entry): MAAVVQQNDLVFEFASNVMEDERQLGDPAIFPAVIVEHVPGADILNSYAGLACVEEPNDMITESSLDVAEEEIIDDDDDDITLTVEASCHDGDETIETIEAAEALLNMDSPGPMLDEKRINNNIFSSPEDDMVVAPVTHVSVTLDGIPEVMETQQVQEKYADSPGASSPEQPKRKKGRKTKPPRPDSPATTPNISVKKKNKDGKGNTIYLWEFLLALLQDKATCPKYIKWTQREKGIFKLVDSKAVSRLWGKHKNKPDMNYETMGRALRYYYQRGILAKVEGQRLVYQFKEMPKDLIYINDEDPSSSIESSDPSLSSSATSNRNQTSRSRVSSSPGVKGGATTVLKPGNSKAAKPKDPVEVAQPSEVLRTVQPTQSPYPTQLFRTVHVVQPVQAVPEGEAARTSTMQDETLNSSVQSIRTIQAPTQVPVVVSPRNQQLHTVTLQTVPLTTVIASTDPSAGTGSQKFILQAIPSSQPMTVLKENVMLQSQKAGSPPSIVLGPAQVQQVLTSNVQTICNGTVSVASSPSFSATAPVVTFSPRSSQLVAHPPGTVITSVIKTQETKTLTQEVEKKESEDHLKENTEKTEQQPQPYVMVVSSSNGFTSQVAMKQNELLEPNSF
Chain of ETV6 (P41212 whole entry): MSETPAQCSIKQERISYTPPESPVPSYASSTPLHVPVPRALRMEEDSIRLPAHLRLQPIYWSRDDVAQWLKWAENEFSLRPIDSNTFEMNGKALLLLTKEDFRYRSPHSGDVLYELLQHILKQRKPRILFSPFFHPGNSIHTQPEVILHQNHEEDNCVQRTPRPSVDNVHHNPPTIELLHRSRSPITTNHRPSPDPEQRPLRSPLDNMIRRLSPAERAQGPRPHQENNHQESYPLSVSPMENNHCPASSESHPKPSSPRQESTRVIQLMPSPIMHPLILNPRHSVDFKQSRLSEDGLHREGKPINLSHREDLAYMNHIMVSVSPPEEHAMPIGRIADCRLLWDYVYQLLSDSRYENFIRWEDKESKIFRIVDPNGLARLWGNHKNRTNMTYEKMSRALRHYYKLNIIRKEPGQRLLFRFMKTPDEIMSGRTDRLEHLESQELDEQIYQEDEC

GGTATC
binding signal (ELK1): 1.07 fold enrichment (6-mer frequency, TF over GST control)
binding signal (GABPA): 1.06 fold enrichment (6-mer frequency, TF over GST control)
binding signal (ERG): 1.07 fold enrichment (6-mer frequency, TF over GST control)
binding signal (ELF1): 1.09 fold enrichment (6-mer frequency, TF over GST control)
binding signal (SPIB): 1.04 fold enrichment (6-mer frequency, TF over GST control)
binding signal (FEV): 1.06 fold enrichment (6-mer frequency, TF over GST control)
binding signal (ETV5): 1.06 fold enrichment (6-mer frequency, TF over GST control)
binding signal (ELF4): 1.08 fold enrichment (6-mer frequency, TF over GST control)
binding signal (ELK4): 1.13 fold enrichment (6-mer frequency, TF over GST control)
binding signal (ETV2): 1.23 fold enrichment (6-mer frequency, TF over GST control)
binding signal (ELF3): 1.23 fold enrichment (6-mer frequency, TF over GST control)
binding signal (ETV1): 1.1 fold enrichment (6-mer frequency, TF over GST control)
binding signal (ETV3L): 1.02 fold enrichment (6-mer frequency, TF over GST control)
binding signal (ETS2): 1.01 fold enrichment (6-mer frequency, TF over GST control)
binding signal (SPDEF): 1.33 fold enrichment (6-mer frequency, TF over GST control)
binding signal (ETV7): 1.06 fold enrichment (6-mer frequency, TF over GST control)
binding signal (ETV3): 1.04 fold enrichment (6-mer frequency, TF over GST control)
binding signal (ETV6): 1.03 fold enrichment (6-mer frequency, TF over GST control)

Source: PMC7862700, “An all-to-all approach to the identification of sequence-specific readers for epigenetic DNA modifications on cytosine”
